Laboratory results: PMC12529666, “Dysregulation of AGO2-miRNA dynamics underlies the AGO2-associated Lessel–Kreienkamp syndrome”

B1: ACGCCTCG (ssRNA)
RNA 1: GAGUUCUACAGUCCGACGAUCCCAACACGCCUCGCACCUGGAAUUCUCGGGUGCCAA
RNA 2: UGGAGUGUGACAAUGGUGUUUG
DNA 1: GATCGTCGGACTGTAGAACTC
DNA 2: TTGGCACCCGAGAATTCCA
modifications: constant regions annealed to DNA blockers; guide miR-122 5' phosphate
B2: ATGCCCTA (ssRNA)
RNA 1: GAGUUCUACAGUCCGACGAUCCCAACAUGCCCUACACCUGGAAUUCUCGGGUGCCAA
RNA 2: UGGAGUGUGACAAUGGUGUUUG
DNA 1: GATCGTCGGACTGTAGAACTC
DNA 2: TTGGCACCCGAGAATTCCA
modifications: constant regions annealed to DNA blockers; guide miR-122 5' phosphate
B3: ATACTTTG (ssRNA)
RNA 1: GAGUUCUACAGUCCGACGAUCCCAACAUACUUUGCACCUGGAAUUCUCGGGUGCCAA
RNA 2: UGGAGUGUGACAAUGGUGUUUG
DNA 1: GATCGTCGGACTGTAGAACTC
DNA 2: TTGGCACCCGAGAATTCCA
modifications: constant regions annealed to DNA blockers; guide miR-122 5' phosphate
B4: ATGTTTCG (ssRNA)
RNA 1: GAGUUCUACAGUCCGACGAUCCCAACAUGUUUCGCACCUGGAAUUCUCGGGUGCCAA
RNA 2: UGGAGUGUGACAAUGGUGUUUG
DNA 1: GATCGTCGGACTGTAGAACTC
DNA 2: TTGGCACCCGAGAATTCCA
modifications: constant regions annealed to DNA blockers; guide miR-122 5' phosphate
B5: ATGTCCTG (ssRNA)
RNA 1: GAGUUCUACAGUCCGACGAUCCCAACAUGUCCUGCACCUGGAAUUCUCGGGUGCCAA
RNA 2: UGGAGUGUGACAAUGGUGUUUG
DNA 1: GATCGTCGGACTGTAGAACTC
DNA 2: TTGGCACCCGAGAATTCCA
modifications: constant regions annealed to DNA blockers; guide miR-122 5' phosphate
B6: ATATTCCG (ssRNA)
RNA 1: GAGUUCUACAGUCCGACGAUCCCAACAUAUUCCGCACCUGGAAUUCUCGGGUGCCAA
RNA 2: UGGAGUGUGACAAUGGUGUUUG
DNA 1: GATCGTCGGACTGTAGAACTC
DNA 2: TTGGCACCCGAGAATTCCA
modifications: constant regions annealed to DNA blockers; guide miR-122 5' phosphate
B7: ACATCTTA (ssRNA)
RNA 1: GAGUUCUACAGUCCGACGAUCCCAACACAUCUUACACCUGGAAUUCUCGGGUGCCAA
RNA 2: UGGAGUGUGACAAUGGUGUUUG
DNA 1: GATCGTCGGACTGTAGAACTC
DNA 2: TTGGCACCCGAGAATTCCA
modifications: constant regions annealed to DNA blockers; guide miR-122 5' phosphate
B8: GCGCTTTG (ssRNA)
RNA 1: GAGUUCUACAGUCCGACGAUCCCAACGCGCUUUGCACCUGGAAUUCUCGGGUGCCAA
RNA 2: UGGAGUGUGACAAUGGUGUUUG
DNA 1: GATCGTCGGACTGTAGAACTC
DNA 2: TTGGCACCCGAGAATTCCA
modifications: constant regions annealed to DNA blockers; guide miR-122 5' phosphate
B9: GTGTCTTG (ssRNA)
RNA 1: GAGUUCUACAGUCCGACGAUCCCAACGUGUCUUGCACCUGGAAUUCUCGGGUGCCAA
RNA 2: UGGAGUGUGACAAUGGUGUUUG
DNA 1: GATCGTCGGACTGTAGAACTC
DNA 2: TTGGCACCCGAGAATTCCA
modifications: constant regions annealed to DNA blockers; guide miR-122 5' phosphate
B10: ACGCTTCG (ssRNA)
RNA 1: GAGUUCUACAGUCCGACGAUCCCAACACGCUUCGCACCUGGAAUUCUCGGGUGCCAA
RNA 2: UGGAGUGUGACAAUGGUGUUUG
DNA 1: GATCGTCGGACTGTAGAACTC
DNA 2: TTGGCACCCGAGAATTCCA
modifications: constant regions annealed to DNA blockers; guide miR-122 5' phosphate
B11: ATGCTTCG (ssRNA)
RNA 1: GAGUUCUACAGUCCGACGAUCCCAACAUGCUUCGCACCUGGAAUUCUCGGGUGCCAA
RNA 2: UGGAGUGUGACAAUGGUGUUUG
DNA 1: GATCGTCGGACTGTAGAACTC
DNA 2: TTGGCACCCGAGAATTCCA
modifications: constant regions annealed to DNA blockers; guide miR-122 5' phosphate
B12: ATGTCTCG (ssRNA)
RNA 1: GAGUUCUACAGUCCGACGAUCCCAACAUGUCUCGCACCUGGAAUUCUCGGGUGCCAA
RNA 2: UGGAGUGUGACAAUGGUGUUUG
DNA 1: GATCGTCGGACTGTAGAACTC
DNA 2: TTGGCACCCGAGAATTCCA
modifications: constant regions annealed to DNA blockers; guide miR-122 5' phosphate

Each binder was assayed against AGO2 L192P (Homo sapiens, UniProt Q9UKV8 1-859, L192P;S387D;S824A;S828D;S831D;S834A) (assay: RNA Bind-n-Seq (nitrocellulose filter binding and sequencing); miR-122 guide loaded in AGO2; 60 min incubation; 30 mM Tris pH 8.0, 100 mM potassium acetate, 2 mM magnesium acetate, 0.5 mM TCEP, 0.005% NP-40, 0.01 mg/ml yeast tRNA; 3 nM AGO2-miR-122, 100 nM RNA library; 60; high values mean tight binding). Conditions: protein: recombinant; tags: His6 (N-terminal, pFastBac HTA).
Sequence of AGO2 L192P (Q9UKV8 whole entry L192P/S387D/S824A/S828D/S831D/S834A): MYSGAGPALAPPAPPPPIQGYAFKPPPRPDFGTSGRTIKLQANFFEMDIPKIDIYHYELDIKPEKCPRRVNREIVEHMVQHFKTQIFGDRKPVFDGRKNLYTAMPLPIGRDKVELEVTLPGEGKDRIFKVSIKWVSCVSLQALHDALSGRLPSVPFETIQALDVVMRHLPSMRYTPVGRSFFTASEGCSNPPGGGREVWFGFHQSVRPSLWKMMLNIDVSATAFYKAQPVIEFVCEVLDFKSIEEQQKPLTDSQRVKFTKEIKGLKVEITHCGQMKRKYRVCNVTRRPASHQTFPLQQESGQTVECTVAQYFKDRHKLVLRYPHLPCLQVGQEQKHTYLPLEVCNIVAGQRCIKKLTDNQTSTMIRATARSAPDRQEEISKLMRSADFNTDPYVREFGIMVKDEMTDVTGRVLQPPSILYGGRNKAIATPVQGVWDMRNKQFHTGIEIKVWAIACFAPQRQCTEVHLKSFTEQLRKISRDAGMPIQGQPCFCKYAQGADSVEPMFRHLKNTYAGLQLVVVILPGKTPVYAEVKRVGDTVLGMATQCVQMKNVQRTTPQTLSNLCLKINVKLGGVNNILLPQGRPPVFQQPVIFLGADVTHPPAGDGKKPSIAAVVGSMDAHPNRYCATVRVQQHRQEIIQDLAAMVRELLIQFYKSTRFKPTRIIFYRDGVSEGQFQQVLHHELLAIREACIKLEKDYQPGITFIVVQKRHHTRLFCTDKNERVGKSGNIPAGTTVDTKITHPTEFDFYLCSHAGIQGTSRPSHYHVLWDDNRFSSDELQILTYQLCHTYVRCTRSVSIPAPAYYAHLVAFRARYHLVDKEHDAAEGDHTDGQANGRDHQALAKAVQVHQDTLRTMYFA
How it was run: (§1)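 His-tagged AGO2 was expressed in Sf9 insect cells by baculovirus, loaded with a synthetic guide RNA, and purified by Ni-NTA and a biotinylated capture oligo. Bound RNA was extracted, reverse-transcribed, barcode-amplified and Illumina-sequenced. Fold enrichment is each sequence's read fraction divided by its input-library read fraction.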
B1 was tested, and the binding signal was 0.351 fold enrichment over input. With B2 the binding signal was 0.457 fold enrichment over input. For B3, the binding signal was 0.38 fold enrichment over input. With B4 the binding signal was 0.353 fold enrichment over input. In the case of B5, the binding signal is reported as 0.343 fold enrichment over input. With B6 the binding signal was 0.389 fold enrichment over input. B7 was tested, and the binding signal was 0.519 fold enrichment over input. For B8, the binding signal was 0.333 fold enrichment over input. For B9, the binding signal was 0.335 fold enrichment over input. B10 was tested, and the binding signal was 0.346 fold enrichment over input. With B11 the binding signal was 0.336 fold enrichment over input. In the case of B12, the binding signal is reported as 0.316 fold enrichment over input.

What follows are binders tested against AGO2 A367P (Homo sapiens, UniProt Q9UKV8 1-859, A367P;S387D;S824A;S828D;S831D;S834A) in the same assay as above. Conditions: protein: recombinant; tags: His6 (N-terminal, pFastBac HTA).
Sequence of AGO2 A367P (Q9UKV8 whole entry A367P/S387D/S824A/S828D/S831D/S834A): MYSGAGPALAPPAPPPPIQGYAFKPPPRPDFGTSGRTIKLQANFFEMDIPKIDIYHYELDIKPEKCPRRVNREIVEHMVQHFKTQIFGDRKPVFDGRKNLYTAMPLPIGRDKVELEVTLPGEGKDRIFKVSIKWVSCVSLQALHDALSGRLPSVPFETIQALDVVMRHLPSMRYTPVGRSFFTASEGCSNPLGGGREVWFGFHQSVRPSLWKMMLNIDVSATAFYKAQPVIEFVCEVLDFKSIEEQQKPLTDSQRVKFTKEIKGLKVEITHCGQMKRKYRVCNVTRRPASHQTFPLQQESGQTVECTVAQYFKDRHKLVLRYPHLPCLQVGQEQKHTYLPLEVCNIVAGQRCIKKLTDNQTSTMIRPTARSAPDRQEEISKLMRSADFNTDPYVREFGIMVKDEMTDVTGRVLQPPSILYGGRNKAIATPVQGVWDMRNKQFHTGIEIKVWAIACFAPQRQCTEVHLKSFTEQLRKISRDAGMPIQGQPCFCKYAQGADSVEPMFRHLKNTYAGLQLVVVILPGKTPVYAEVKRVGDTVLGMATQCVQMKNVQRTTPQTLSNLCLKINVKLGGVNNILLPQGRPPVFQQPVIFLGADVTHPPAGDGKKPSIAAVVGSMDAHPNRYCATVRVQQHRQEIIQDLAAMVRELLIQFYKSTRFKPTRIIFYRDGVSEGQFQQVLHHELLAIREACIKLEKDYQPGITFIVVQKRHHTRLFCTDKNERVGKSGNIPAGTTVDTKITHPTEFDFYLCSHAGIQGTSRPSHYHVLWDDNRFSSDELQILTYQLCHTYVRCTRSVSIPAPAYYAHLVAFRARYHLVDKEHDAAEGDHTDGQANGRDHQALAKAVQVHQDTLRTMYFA
How it was run: as §1
With B1 the binding signal was 0.15 fold enrichment over input. With B2 the binding signal was 0.166 fold enrichment over input. For B3, the binding signal was 0.138 fold enrichment over input. In the case of B4, the binding signal is reported as 0.123 fold enrichment over input. With B5 the binding signal was 0.122 fold enrichment over input. In the case of B6, the binding signal is reported as 0.136 fold enrichment over input. For B7, the binding signal was 0.197 fold enrichment over input. With B8 the binding signal was 0.137 fold enrichment over input. B9 was tested, and the binding signal was 0.131 fold enrichment over input. B10 was tested, and the binding signal was 0.139 fold enrichment over input. B11 was tested, and the binding signal was 0.127 fold enrichment over input.

The binders below were run against AGO2 T357M (Homo sapiens, UniProt Q9UKV8 1-859, T357M;S387D;S824A;S828D;S831D;S834A) in the same assay as above. Conditions: protein: recombinant; tags: His6 (N-terminal, pFastBac HTA).
Sequence of AGO2 T357M (Q9UKV8 whole entry T357M/S387D/S824A/S828D/S831D/S834A): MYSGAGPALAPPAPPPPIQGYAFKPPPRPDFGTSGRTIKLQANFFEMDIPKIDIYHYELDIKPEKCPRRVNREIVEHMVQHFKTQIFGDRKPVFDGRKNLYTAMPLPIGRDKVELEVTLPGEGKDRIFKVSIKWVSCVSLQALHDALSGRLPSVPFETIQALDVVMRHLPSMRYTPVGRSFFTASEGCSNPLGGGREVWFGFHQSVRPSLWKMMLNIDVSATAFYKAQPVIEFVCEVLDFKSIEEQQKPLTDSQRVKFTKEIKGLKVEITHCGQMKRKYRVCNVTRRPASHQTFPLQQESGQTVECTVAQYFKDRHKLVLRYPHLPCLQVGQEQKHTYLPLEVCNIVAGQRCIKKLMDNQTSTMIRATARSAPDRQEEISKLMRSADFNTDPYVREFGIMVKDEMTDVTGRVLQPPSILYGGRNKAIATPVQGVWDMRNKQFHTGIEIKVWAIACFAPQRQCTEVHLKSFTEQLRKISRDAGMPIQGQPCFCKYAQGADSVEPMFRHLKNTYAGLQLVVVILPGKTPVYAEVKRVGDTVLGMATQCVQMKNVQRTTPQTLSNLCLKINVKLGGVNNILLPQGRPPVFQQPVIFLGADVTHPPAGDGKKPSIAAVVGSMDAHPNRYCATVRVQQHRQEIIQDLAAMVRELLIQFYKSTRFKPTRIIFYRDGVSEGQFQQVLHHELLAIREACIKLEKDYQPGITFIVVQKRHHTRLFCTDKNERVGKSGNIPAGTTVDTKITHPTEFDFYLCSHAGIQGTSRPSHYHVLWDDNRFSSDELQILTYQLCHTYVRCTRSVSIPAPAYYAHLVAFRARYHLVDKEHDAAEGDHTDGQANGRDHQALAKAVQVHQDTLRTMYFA
How it was run: as §1
For B1, the binding signal was 0.48 fold enrichment over input. With B2 the binding signal was 0.544 fold enrichment over input. In the case of B3, the binding signal is reported as 0.553 fold enrichment over input. With B4 the binding signal was 0.462 fold enrichment over input. For B5, the binding signal was 0.425 fold enrichment over input. For B6, the binding signal was 0.541 fold enrichment over input. With B7 the binding signal was 0.562 fold enrichment over input. For B8, the binding signal was 0.462 fold enrichment over input. In the case of B9, the binding signal is reported as 0.447 fold enrichment over input. For B10, the binding signal was 0.445 fold enrichment over input. With B11 the binding signal was 0.474 fold enrichment over input. B12 was tested, and the binding signal was 0.415 fold enrichment over input.

Each binder was assayed against AGO2 F182del (Homo sapiens, UniProt Q9UKV8 1-859, S387D;S824A;S828D;S831D;S834A;del182-182) in the same assay as above. Conditions: protein: recombinant; tags: His6 (N-terminal, pFastBac HTA).
Sequence of AGO2 F182del (Q9UKV8 other isoform, or with tags, fused parts or gaps S387D;S824A;S828D;S831D;S834A;del182-182): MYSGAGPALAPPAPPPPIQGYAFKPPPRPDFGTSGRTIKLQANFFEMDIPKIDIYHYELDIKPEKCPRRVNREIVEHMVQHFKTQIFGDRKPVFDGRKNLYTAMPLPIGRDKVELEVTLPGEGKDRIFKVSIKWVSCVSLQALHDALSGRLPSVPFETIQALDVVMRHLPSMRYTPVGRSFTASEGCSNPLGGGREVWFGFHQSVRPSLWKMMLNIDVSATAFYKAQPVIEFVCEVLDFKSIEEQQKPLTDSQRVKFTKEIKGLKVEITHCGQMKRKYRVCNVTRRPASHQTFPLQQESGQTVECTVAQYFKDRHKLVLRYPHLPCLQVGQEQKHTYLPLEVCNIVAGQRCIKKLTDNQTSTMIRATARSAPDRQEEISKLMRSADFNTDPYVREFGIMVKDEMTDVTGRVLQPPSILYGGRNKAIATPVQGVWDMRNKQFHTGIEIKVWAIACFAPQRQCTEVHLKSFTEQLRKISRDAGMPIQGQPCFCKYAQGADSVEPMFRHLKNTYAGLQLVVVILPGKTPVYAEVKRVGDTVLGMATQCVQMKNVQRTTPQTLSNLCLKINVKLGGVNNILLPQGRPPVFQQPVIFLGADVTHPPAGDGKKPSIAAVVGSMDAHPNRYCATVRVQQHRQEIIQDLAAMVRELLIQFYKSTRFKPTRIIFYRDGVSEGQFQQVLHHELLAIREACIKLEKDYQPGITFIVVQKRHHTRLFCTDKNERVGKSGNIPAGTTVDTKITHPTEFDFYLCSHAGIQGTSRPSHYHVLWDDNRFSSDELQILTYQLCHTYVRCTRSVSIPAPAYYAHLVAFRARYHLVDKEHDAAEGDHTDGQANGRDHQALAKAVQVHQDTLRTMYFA
How it was run: as §1
B7 was tested, and the binding signal was 0.33 fold enrichment over input.
